Here are results for 96 molecules from PubChem BioAssay AID1851 (National Center for Advancing Translational Sciences (NCATS), 2009).

The campaign covered roughly 16,000 compounds. About 2,600 (16%) were called active. About 20% were inconclusive and are not listed. The list is a sample of the results. Unmarked numbers belong to inactive results. Calls come from the whole dose curve; as a rule, active = well fitted curve in the direction sought with a large enough effect; inconclusive = small, poorly fitted or top-dose-only effect, or effect the other way; inactive = no such curve, though single readings can be large or run the other way.
% is set by controls: 0 for no effect and ±100 for the full control effect.

For this assay, the target named is Cytochrome P450 2D6 (Homo sapiens) (UniProt P10635). As to the kind of experiment: Cytochrome panel assay with activity outcomes. Particulars: recombinant CYP, pro-luciferin dealkylation, luminescence, p450-cyp2d6; series mostly up to 57.1 µM.
Sequence of Cytochrome P450 2D6 (Homo sapiens) (P10635 whole entry, looked up): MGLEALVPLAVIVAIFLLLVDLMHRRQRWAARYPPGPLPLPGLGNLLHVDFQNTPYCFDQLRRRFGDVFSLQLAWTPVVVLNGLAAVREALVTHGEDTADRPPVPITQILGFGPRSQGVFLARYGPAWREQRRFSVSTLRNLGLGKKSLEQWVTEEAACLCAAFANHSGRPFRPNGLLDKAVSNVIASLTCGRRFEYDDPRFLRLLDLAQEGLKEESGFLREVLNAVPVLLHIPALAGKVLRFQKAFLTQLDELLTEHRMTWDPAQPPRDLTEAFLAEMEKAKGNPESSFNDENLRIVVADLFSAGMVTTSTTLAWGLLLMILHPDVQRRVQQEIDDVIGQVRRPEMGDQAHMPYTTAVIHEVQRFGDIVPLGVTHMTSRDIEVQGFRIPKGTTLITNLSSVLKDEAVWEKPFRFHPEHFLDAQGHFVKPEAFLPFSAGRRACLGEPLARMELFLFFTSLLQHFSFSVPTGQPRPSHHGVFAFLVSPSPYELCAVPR
A word on the AC50: it is the midpoint of the concentration-response curve, whichever way the signal moves. As for `O=C(NC(=S)Nc1cccc(Cl)c1N1CCCCC1)c1ccco1`, the AC50 entry is “inactive”. Regarding `CCCn1c(=O)c2[nH]c(C3CCCC3)nc2n(CCC)c1=O`, the AC50 result was “inactive”. Consider `COc1ccc(-c2cc(C(F)(F)F)nc(N3CCCCC3)n2)cc1OC`, for which the AC50 result is “inactive”. On the same count and under the same terms, in the case of `Cc1ccc(NC(=S)NCCN2CCOCC2)cc1C` it was “inactive”; in that of `O=C(c1ccco1)N1CCC2(CCCN(Cc3ccccc3)C2)CC1`, “inactive”. Same read-out and setting: the entry for `Cc1nnsc1SC(C)C(=O)O` (stereo unspecified) is “inactive”. Still for that read-out and setting: in the case of `CC[C@H]1C2=C3C(CC[C@H]4C(OCc5ccc(F)cc5C(F)(F)F)OC[C@](C)([C@@H]34)N(C(=O)OC(C)(C)C)C2)C2COC(=O)OCC21` (stereo partly specified) it was “inactive”; in that of `CCCCN(C)CCCNC(=O)c1ccc(N2CCCC2=O)cc1`, “inactive”.

As for `Cc1ccc(C2=Nc3ccccc3S[C@@H](c3cccc([N+](=O)[O-])c3)C2)cc1`, the activity, negative = inhibition was 4.11% [at 11.4 µM].

On to `O=C(N/N=C/C1C(c2ccccc2)C1(Cl)Cl)c1cccc(Br)c1` (stereo unspecified), for which the half-maximal activity concentration (AC50) is 7.08 µM (active). Consider `CC(C)C(=O)Nc1cc2c(cc1C(=O)c1ccccc1)OCCO2`, for which the AC50 result was “inactive”. The same measure, in the same setting: the entry for `N#CCCn1c(=O)c(-c2ccc(Cl)cc2)nc2cnc(Oc3cccc(Cl)c3)nc21` is “inactive”; for `COc1ccc(-c2nc3cnc(N(C)C)nc3n(CCc3ccccc3)c2=O)cc1` it is “inactive”. Same read-out and setting: in the case of `COc1ncc2nc(C)c(=O)n(CCc3ccccc3)c2n1` it was “inactive”; in that of `CCOc1ccc(OCC)c(NC(=O)C2CCCN(S(=O)(=O)c3cccs3)C2)c1` (stereo unspecified), “inactive”; in that of `Cc1cccc(Sc2c([N+](=O)[O-])ncn2C)n1`, “inactive”. Same read-out and setting: the entry for `Cc1n[nH]c(C)c1N=Nc1cc(Cl)ccc1Cl` is “inactive”. `Cc1cccc2cc(=O)[nH]c(C)c12`: the AC50 result is “inactive”. Still for that read-out and setting: the entry for `Cc1ccc(CN(C(=O)c2cc3ccccc3oc2=O)C2CCS(=O)(=O)C2)cc1` (stereo unspecified) is “inactive”; for `Cn1c(=O)c(-c2ccc(F)c(F)c2)nc2cncnc21` it is “inactive”. As for `COc1ccc(-c2nc3cnc(N4CCOCC4)nc3n(C[C@H]3CCCO3)c2=O)cc1`, the AC50 entry is “inactive”. With `CO[C@H]1C[C@@H](O[C@@H]2[C@H](C)[C@H](O[C@@H]3O[C@@H](C)C[C@@H](N(C)C)[C@@H]3O)[C@H](C)C[C@]3(CO3)C(=O)[C@H](C)[C@H](O)[C@H](C)[C@H](C)OC(=O)[C@@H]2C)O[C@@H](C)[C@H]1O`, the AC50 entry is “inactive”.

As for `CN(C)C(=O)c1ccc(-c2ccc3ncnc(N(C)C)c3c2)cc1`, the AC50 entry is “inactive”. Same read-out and setting: the entry for `CN1CCCN(S(=O)(=O)c2ccc3c(c2)OCCO3)CC1` is “inactive”; for `Cc1nc(NS(=O)(=O)c2ccccc2C)c2c3c(sc2n1)CCC3` it is “inactive”. Same read-out and setting: the entry for `Cc1nc(N=Nc2cc(S(=O)(=O)O)ccc2S(=O)(=O)O)c(COP(=O)(O)O)c(C=O)c1O` is “inactive”. Same read-out and setting: in the case of `O=C(O)c1ccccc1C(=O)Nc1nccs1` it was “inactive”. Take `CC(C)(C)C(=O)Nc1ccnc(-c2cccnc2)n1`: the AC50 entry is “inactive”.

Consider `CCc1ccc(N(C(=O)c2snc(C(N)=O)c2N)C(C(=O)NCCC(C)C)c2c[nH]c3ccccc23)cc1` (stereo unspecified), for which the AC50 entry was “inactive”.

Turning to `NC(N)=N/N=C\c1ccc(C2CCNCC2)cc1`, the activity, negative = inhibition was -11% [at 11.4 µM]. Consider `O=C(/C=C/c1ccccc1Cl)NCCN1CCOCC1`, for which the AC50 entry was “inactive”. Still for that read-out and setting: the entry for `NCCCNCCCCNCCCN` is “inactive”. The same measure, in the same setting: in the case of `NCCCCCCNS(=O)(=O)c1cccc2c(Cl)cccc12` it was 12.6 µM (active); in that of `CCn1c(SCC(=O)Nc2ccccc2C(=O)OC)nnc1-c1ccc(N)cc1`, “inactive”. Same read-out and setting: in the case of `N#Cc1cccc(NC(=O)N2CCCC3(CCN(C(=O)c4ccco4)CC3)C2)c1` it was “inactive”; in that of `COc1cccc(Cn2c(=O)c(-c3ccccc3)nc3cnc(N(C)C)nc32)c1`, “inactive”.

As to `CCc1cc2c(nc1CC)CCN(CC/C(C)=N/O[C@@H](C)CN1CCCc3nc(C)c(C)cc31)C2`, the half-maximal activity concentration (AC50) was 3.98 µM (active). With `CC(C)CO/N=C1/[C@H]2O[C@@H]2[C@@H](O)[C@H]2[C@H]1CCn1c(=O)n(-c3ccccc3)c(=O)n12`, the activity, negative = inhibition was 12.6% [at 11.4 µM]. For the molecule `CN(Cc1cc(Br)cc(Br)c1O)Cc1c(O)ccc2ccccc12`, the half-maximal activity concentration (AC50) was 1.58 µM (active). With `C[N+](C)(C)CCO`, the AC50 result is “inactive”. Same read-out and setting: in the case of `CCN(CC)S(=O)(=O)N1CCC(C(=O)NC2CCCC2)CC1` it was “inactive”; in that of `COCCNc1nc(-c2ccccc2C(F)(F)F)nc2ccccc12`, “inactive”. The same measure, in the same setting: in the case of `Cc1ccccc1OCCNC(=S)Nc1ccccc1` it was “inactive”; in that of `COc1ccc(C(=O)N2CCC3(CCCN(Cc4ccccc4)C3)CC2)cc1`, 7.94 µM (active); in that of `COc1ccc(-c2nc3cnc(OC)nc3n(-c3ccc(OC)cc3)c2=O)cc1`, “inactive”.

For the molecule `CC(C)=CCNc1ncnc2nc[nH]c12`, the activity, negative = inhibition was 10.2% [at 11.4 µM].

On to `COCC(=O)N/N=C/c1ccc(Sc2nc3ccccc3s2)o1`, for which the AC50 result is “inactive”. Same read-out and setting: the entry for `N#Cc1cccc(NC(=O)N2CC[C@@]3(CCCN(C(=O)c4ccco4)C3)C2)c1` is “inactive”; for `c1ccc(C2CCC(N3CCC(N4CCCCC4)CC3)CC2)cc1` (stereo unspecified) it is 14.1 µM (active); for `COc1ccc(CC(=O)NCc2ccccn2)cc1OC` it is “inactive”. On the same count and under the same terms, in the case of `O=C1CCCc2ccccc2N1Cc1cccc(Cl)c1` it was “inactive”; in that of `O=C(c1ccco1)N1CCC2(CC1)CCN(c1ccc(-c3ccccc3)cc1)CC2`, “inactive”; in that of `Cc1[nH]nc(-c2ccc(O)cc2O)c1-c1ccc(Cl)cc1`, 3.55 µM (active). On the same count and under the same terms, in the case of `COC(=O)C1=C(N)Oc2cc(C)n(CC3CCCO3)c(=O)c2C1c1ccccc1OC` (stereo unspecified) it was “inactive”; in that of `COc1ccccc1CN1CCC2(CC1)CCN(C(=O)c1cccn1C)CC2`, 3.98 µM (active); in that of `CCOC(=O)C(C)Sc1ncc(OC)c(Sc2ccc(Cl)cc2)n1` (stereo unspecified), “inactive”.

For the molecule `OCCCNCc1ccccn1`, the activity, negative = inhibition is 12.8% [at 11.4 µM]. On to `CO[C@H]1C=CO[C@]2(C)Oc3c(C)c(O)c4c(O)c(c5c(c4c3C2=O)NC2(CCN(CC(C)C)CC2)N=5)=NC(=O)C(C)=CC=C[C@@H](C)[C@@H](O)[C@@H](C)[C@@H](O)[C@@H](C)[C@@H](OC(C)=O)[C@@H]1C`, for which the activity, negative = inhibition is -2.37% [at 25.6 µM]. `O=C(C1CCCCC1)N1CC(=O)N2CCc3ccccc3[C@@H]2C1`: the activity, negative = inhibition was -6.05% [at 25.6 µM].

Take `Cc1ccc(/C=C/C(=O)NC(=S)Nc2ccccc2C(=O)NC2CCCCC2)cc1`: the AC50 result is “inactive”. Still for that read-out and setting: the entry for `Cc1ccc(C)c(-n2c(Cc3cc(=O)[nH]c(=O)[nH]3)nnc2SCC(=O)NCC2CCCO2)c1` (stereo unspecified) is “inactive”; for `CN(Cc1ccco1)c1nc(-c2ccccc2C(F)(F)F)nc2ccccc12` it is 7.94 µM (active); for `CS(=O)(=O)c1nc(-c2ccccc2)cc(-c2ccccc2)c1C#N` it is “inactive”. For `COc1ccccc1CNc1cc(-c2ccccc2Cl)ncn1`, the concentration at half-maximal activity (AC50) was 12.6 µM (active). In the case of `C#CCCCO/N=C1/C[C@@H](O)[C@@H](O)[C@@H]2[C@@H]3C(=O)N(Cc4ccccc4)C(=O)[C@H]3CC[C@@H]12`, the activity, negative = inhibition was 19.7% [at 11.4 µM]. For the molecule `CC(=O)Nc1ccc(NC(=O)CSc2ncnn2-c2ccccc2)cc1`, the AC50 entry is “inactive”. Take `COc1cccc(-c2nccc(NCc3cccs3)n2)c1`: the concentration at half-maximal activity (AC50) is 0.316 µM (active). Same read-out and setting: the figure for `CN(CCCNC(=O)c1ccc(/C=N/O)nc1)CCCN(C)Cc1ccccc1` is 2.82 µM (active); for `COCc1nnc(NC(=O)CSc2ccc(C)cc2)s1` it is “inactive”.

In the case of `CCN1CNC(=S)N(c2cc(C)ccc2C)C1`, the AC50 entry was “inactive”. Turning to `Cc1c(Nc2cc(N3CCCC(C)C3)c3nonc3c2[N+](=O)[O-])c(=O)n(-c2ccccc2)n1C` (stereo unspecified), the AC50 result is “inactive”.

Regarding `COc1cccc(Cn2c(=O)c(-c3cccs3)nc3cnc(OCc4ccccc4)nc32)c1`, the AC50 entry was “inactive”. In the case of `COc1cc(C2C(C(=O)c3cccs3)=C(O)C(=O)N2Cc2ccco2)cc(OC)c1OC` (stereo unspecified), the AC50 entry was “inactive”. On the same count and under the same terms, in the case of `Cn1nnnc1SCC(=O)Nc1ccccc1[N+](=O)[O-]` it was “inactive”. Same read-out and setting: in the case of `Cc1nc(SCC(=O)c2cc3ccccc3oc2=O)c(C#N)c(C)c1C(=O)Nc1ccccc1` it was “inactive”; in that of `O=c1nc(-c2ccccc2)cn[nH]1`, “inactive”.

With `CCc1cc2c(nc1CC)CCN(CC/C(C)=N/OC[C@@H](C)[C@H](OCc1ccccc1)C(C)C)C2`, the activity, negative = inhibition is -10.6% [at 11.4 µM]. For the molecule `CCCCNC(=O)CN1C(=O)NC2(CCCc3ccccc32)C1=O` (stereo unspecified), the AC50 entry was “inactive”. Still for that read-out and setting: in the case of `COC(=O)N1CC(=O)N(OC)C1c1ccc(Cl)cc1Cl` (stereo unspecified) it was “inactive”; in that of `CC(=O)N[C@H](c1ccccc1)[C@@]1(C)C[C@@H]1[C@@H](C)C(=O)Nc1ccc2ccccc2c1`, 2 µM (active).

On to `CCN1CCCC1CNC(=O)CSCc1nc(-c2ccccc2C)oc1C` (stereo unspecified), for which the AC50 is 8.91 µM (active). As to `CC[N+](CC)(CC)CC`, the AC50 entry is “inactive”.

As for `CC1CCCC(C)N1C(=O)C1CC(c2ccc(F)cc2)=NO1` (stereo unspecified), the AC50 entry was “inactive”. For `COC(=O)c1cc(=O)n(C2CC2)c(=NC2CC2)s1`, the AC50 entry was “inactive”. Consider `CCOc1ccc(CSC(CC(=O)O)C(=O)O)cc1` (stereo unspecified), for which the AC50 entry is “inactive”.

`CCOC(=O)c1c(-c2ccccc2)nc2ccc(Cl)cn12`: the AC50 result is “inactive”. The same measure, in the same setting: the entry for `O=c1c(-c2cccs2)nc2cnc(Nc3ccccc3)nc2n1C[C@H]1CCCO1` is “inactive”; for `COc1ccc(Nc2nnc(-c3ccc(N4CCOCC4)c([N+](=O)[O-])c3)c3ccccc23)cc1` it is “inactive”; for `CCSc1nc2nc(C)cc(C)n2n1` it is “inactive”. The same measure, in the same setting: in the case of `CCN(CC)c1cc(C)c2cc(NC(=O)CNC(C)=O)ccc2n1` it was “inactive”; in that of `CCOC(=O)C1=C(c2ccccc2)N=c2s/c(=C\c3cccc(O)c3)c(=O)n2C1c1cccs1` (stereo unspecified), 3.16 µM (active). The same measure, in the same setting: the entry for `COc1ccc(CNc2ncnc3ccc(-c4cccc(C#N)c4)cc23)c(OC)c1` is “inactive”; for `NCCSSCCN` it is “inactive”. For the molecule `N.N.O=C(O)C1(C(=O)O)CCC1.[Pt]`, the AC50 result is “inactive”. The same measure, in the same setting: in the case of `Nc1nc(=S)[nH]c2c1C1(CCCC1)Cc1ccccc1-2` it was “inactive”; in that of `CN(C)c1ncc2nc(-c3ccc(F)cc3)c(=O)n(C3CC3)c2n1`, “inactive”.
